VACV Venus inh: vaccinia inhibition (Venus reporter) | Vaccinia virus Venus reporter expression, fluorescence | Potency, µM (titrated, usually from 36.5 µM), inactives show at the top dose activity change, negative = inhibition, usual class: inhibitors | 330,000 compounds, 0.46% hits; calls by dose curve; tested in A549 cells; note: potency is the fitted concentration of half-maximal effect; % is set by controls: 0 for no effect and ±100 for the full control effect; nearly all actives have a fitted effect of over 30% in size
Vaccinia mCherry: inhibitors of vaccinia virus infection (mCherry reporter signal); Vaccinia virus mCherry reporter infection, fluorescence; Potency, µM (titrated, usually from 36.5 µM), inactives show at the highest dose activity change, negative = inhibition, hits mostly inhibitors; 310,000 compounds, 0.63% hits; AID 720579; calls by dose curve; tested in A549 cells; note: potency is the fitted concentration of half-maximal effect; % is set by controls: 0 for no effect and ±100 for the full control effect; nearly all actives have a fitted effect of over 35% in size
SARS PLpro yeast-1: blocks SARS-CoV papain-like protease in a yeast assay. S. cerevisiae expressing SARS-CoV PLpro, growth rescue. Potency, µM (doses to about 32.9 µM), for inactives: top-dose activity, positive = growth rescue, most hits filed as activators. 330,000 compounds, 0.19% hits. AID 485353; calls by dose curve; note: potency is the fitted concentration of half-maximal effect; 0% is about no effect; nearly all actives have a fitted effect of over 55% in size
AmpC inh detg: AmpC beta-lactamase inhibition with detergent present. P00811. AmpC hydrolysis of nitrocefin, absorbance 480 nm, 0.01% Triton. Potency, µM (top dose mostly 114 µM), for the others: at the highest dose activity change, negative = inhibition, actives largely listed as inhibitors. 370,000 compounds, 0.041% hits;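 note: potency is the fitted concentration of half-maximal effect; 0% = no-compound wells and -100% = no-enzyme wells; nearly all actives have a fitted effect of over 25% in size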
Target sequence (P00811 whole entry, looked up): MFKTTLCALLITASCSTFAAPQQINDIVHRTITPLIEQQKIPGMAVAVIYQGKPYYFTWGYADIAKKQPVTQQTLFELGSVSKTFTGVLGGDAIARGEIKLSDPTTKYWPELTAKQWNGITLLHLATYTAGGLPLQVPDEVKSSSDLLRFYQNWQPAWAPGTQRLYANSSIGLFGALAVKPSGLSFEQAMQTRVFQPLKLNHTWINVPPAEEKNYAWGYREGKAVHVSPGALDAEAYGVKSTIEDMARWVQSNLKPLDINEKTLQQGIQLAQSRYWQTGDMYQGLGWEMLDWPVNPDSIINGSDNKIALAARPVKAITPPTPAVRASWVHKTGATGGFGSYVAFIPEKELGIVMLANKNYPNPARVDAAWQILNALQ
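20 mM phosphate pH 7.0 + 0.01% (detergent screen) or 0.0001% Triton X-100; 5.3 nM AmpC reagent; cpd preinc 15 min RT; nitrocefin (800 uM stock) to start; A480 q20 s × 4 min; Activity was normalised to no-enzyme and no-compound control wells.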
AmpC no deterg: inhibitors of E. coli AmpC beta-lactamase without detergent; 330,000 compounds, 0.52% hits; AmpC nitrocefin hydrolysis, absorbance 480 nm, 0.0001% Triton; Potency, µM (highest dose often 57.1 µM), for inactives: at the highest dose activity change, negative = inhibition, most hits filed as inhibitors;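 note: potency is the fitted concentration of half-maximal effect; plate controls were no compound for no effect and no enzyme for full effect; nearly all actives have a fitted effect of over 20% in size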
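AmpC (5.3 nM in the dispensed reagent) in 20 mM phosphate pH 7.0 with 0.01% (detergent screen) or 0.0001% Triton X-100 was preincubated with compounds for 15 min at room temperature. Nitrocefin was then added from an 800 uM solution, and hydrolysis was followed at 480 nm.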
SARS PLpro yeast-2: Rescues yeast growth by inhibiting SARS-CoV PLpro. shares compounds with SARS PLpro yeast-1. 1,000 compounds, 19% hits. yeast expressing SARS-CoV PLpro, growth phenotype rescue. calls only; call rule not given here
* marks the source's active call; other numbers are inactive results; i = inactive; ? = inconclusive; / = not tested or not shown; + = active, no number. Rows were chosen to be rich in hits. Some 1.3% of all compounds tested hit in one or more screens of this group. Unless noted, calls come from the whole dose curve; as a rule, active = well fitted curve in the direction sought with a large enough effect; inconclusive = small, poorly fitted or top-dose-only effect, or another doubt; inactive = no such curve, though single readings can be large; an effect the other way counts as inactive or inconclusive.

SMILES	VACV Venus inh	Vaccinia mCherry	SARS PLpro yeast-1	AmpC inh detg	AmpC no deterg	SARS PLpro yeast-2
CCOc1cccc(/C=N/NC(=S)Nc2ccccc2[N+](=O)[O-])c1O	/	/	6%	0%	-25%	/
Cc1cc(O)c(C(=O)/C=C/c2ccccc2)c(=O)o1	30%	1%	1%	2%	-56%	/
COC(=O)C1=C(c2ccc(-c3ccccc3)c(F)c2)C[C@@H]2CC[C@H]1N2C(=O)NC1CC1	-29%	-21%	?	9%	162%	i
Cc1ccc(C(=O)NC(=S)Nc2ccccc2N2CCCC2)cc1[N+](=O)[O-]	-14%	-14%	?	-1%	-31%	+
Cc1cccc(NC(=O)CSc2nnc(Cn3cnc4ccccc43)o2)c1	-11%	i	18µM*	1%	-16%	i
Cc1ccc(NC(=O)CSc2ncccc2C(=O)Oc2cccc([N+](=O)[O-])c2)cc1Cl	-9%	i	?	-13%	?	i
COc1ccc(N2CCN(C(=O)Cc3csc(NC(=O)Nc4ccccc4OC)n3)CC2)cc1	?	?	5%	?	104%	/
COc1cc(-c2nnc(SCc3cc(=O)oc4cc(O)c(O)cc34)o2)cc(OC)c1OC	/	/	6.3µM*	-4%	?	i
CN(C)Cc1cc(C(C)(C)c2cc(CN(C)C)c(O)c(CN(C)C)c2)cc(CN(C)C)c1O	/	/	13µM*	?	-5%	i
COc1ccc(C(C)(C)C)cc1S(=O)(=O)N1CCC(C(N)=O)CC1	-5%	-22%	2%	-3%	-5%	/
Nc1ncnc2c1ncn2C1OC(CO)C(O)C1N (configuration not stated)	-3%	0%	0%	?	-7%	/
Cc1ccc(S(=O)(=O)CCC(=O)Nc2nnc(-c3ccco3)o2)cc1	?	?	2%	-15%	-11%	/
COCCC1CCCCN1C(=O)c1cc(COc2ccc(-n3cncn3)cc2)on1 (configuration not stated)	-21%	-20%	?	1%	89%	i
O=C(Nc1ccc(-c2nnc3n2CCCCC3)cc1)c1cc2ccccc2o1	-4%	i	0%	-1%	47%	/
COc1ccccc1NC(=O)C(=O)c1cc(C)n(-c2cc(C)cc(C)c2)c1C	6%	-11%	/	?	/	/
CCOc1ccc(-c2c(C(=O)N/N=C/c3ccc(OC)cc3)nnn2-c2nonc2N)cc1	3%	1%	20µM*	-10%	-17%	i
O=C(CNS(=O)(=O)c1ccc2ccccc2c1)OCc1csc(-c2ccccc2)n1	-18%	-3%	3.2µM*	-12%	-18%	i
Cc1ccc(-n2c(O)c(/C=N/NC(=O)C3COc4ccccc4O3)c3ccccc3c2=O)cc1 (configuration not stated)	-18%	-25%	?	-2%	-37%	?
O=C(Oc1ccccc1)c1cccc2cccnc12	-1%	i	-35%	-13%	-5%	/
Cc1cc(C)nc(-c2cccc3c2OC(CNC(=O)c2ccc(Cn4nc(C)cc4C)cc2)C3)n1 (configuration not stated)	3%	-5%	/	/	/	/
CC(=O)Oc1ccc(-c2cccc(C(=O)OCC(=O)Nc3ccccc3Oc3ccccc3)c2)cc1	-25%	-10%	?	-9%	-26%	+
Cc1nc([N+](=O)[O-])c(Sc2nc3ccc([N+](=O)[O-])cc3[nH]2)n1Cc1ccccc1	?	?	10µM*	-4%	-27%	i
O=Cc1cn(Cc2ccc(F)cc2)c2ccccc12	-22%	-9%	-1%	?	-34%	/
COc1cc(OC)c(OC)cc1CN1CCOc2ccc(CN3CCN(C(C)=O)CC3)cc2C1	-10%	-15%	/	/	/	/
CCOC(=O)N1CCN(S(=O)(=O)c2ccc(C(=O)NNc3nc4ccc(Cl)cc4s3)cc2)CC1	?	?	10µM*	?	?	+
SMILES	VACV Venus inh	Vaccinia mCherry	SARS PLpro yeast-1	AmpC inh detg	AmpC no deterg	SARS PLpro yeast-2
Cc1ncc2c(c1CNC(=O)c1cncs1)CCN(C(=O)c1ccc(C(C)(C)C)cc1)C2	?	i	/	/	/	/
COC(=O)c1ccc(C(=O)NCC2Cc3cc(F)cc(-c4cncnc4)c3O2)cc1 (configuration not stated)	0%	i	/	/	/	/
O=C(COc1ccc(F)c(Cl)c1)N1CCN(c2ccccn2)CC1	-13%	-9%	?	2%	1%	i
C(=N\NC(=Nc1ccccc1)c1ccccn1)/c1ccccn1	-12%	-21%	?	?	-2%	?
CN(C)S(=O)(=O)c1ccc(C(=O)NCc2ccc3[nH]c4c(c3c2)CCCC4)cc1	-13%	31%	3.5µM*	?	28µM*	+
COC(=O)c1c(OCc2cccnc2)cc(=O)n2c1CCN(C(=O)c1cccc(N(C)C)c1)CC2	1%	-4%	/	/	/	/
COc1ccccc1CNC(=S)NCCc1ccccc1	4%	-4%	?	-13%	-20%	?
Cc1ccc(S(=O)(=O)/N=C2\C=C(Nc3cccc(C(=O)O)c3)C(=O)c3ccccc32)cc1	5%	?	-1%	-9%	-46%	/
O=C(N/N=C\c1cccc([N+](=O)[O-])c1O)C1COc2ccccc2O1 (configuration not stated)	-20%	i	13µM*	6%	-24%	i
CCS(=O)(=O)C1=NN2C(=N)/C(=C\c3ccc(OS(=O)(=O)c4ccccc4)cc3)C(=O)N=C2S1	/	/	23%	2%	-25%	/
CC(C)C(=O)NC(c1ccccc1)c1cc([N+](=O)[O-])c2cccnc2c1O (configuration not stated)	?	?	?	?	-42%	i
CCOc1ccc(C(=O)Nc2ccc(NC(=O)c3cccs3)cc2)cc1[N+](=O)[O-]	-10%	-12%	4µM*	-14%	-12%	+
CC(=O)c1ccc(NC(=O)CSc2nc(C3CC3)nc3ccccc23)cc1	-21%	?	-1%	-9%	4%	/
C[n+]1cn(/N=C/c2ccccc2)c2ccccc21	-16%	i	?	-5%	-8%	i
CCN(CC)S(=O)(=O)c1cc(C(=O)OCC(=O)Nc2c(F)cccc2F)ccc1F	-3%	i	?	-11%	-15%	i
O=C1NCCCC1C(=O)N/N=C/c1ccccc1 (configuration not stated)	-5%	i	?	0%	-12%	i
COc1cccc(-c2c(NC(=O)c3ccco3)oc3ccccc3c2=O)c1	-2%	11%	?	0%	-42%	i
O=C(OCc1ccccc1)c1ccc2c(c1)-c1ccccc1C2=O	-8%	-18%	16µM*	-1%	-9%	i
COCCNC(=S)N/N=C(\C)c1ccc(OC)cc1	-12%	-10%	22µM*	-11%	-4%	+
Cc1ccc(C)c(CN2C[C@H](Sc3ccccn3)C[C@H]2C(=O)Nc2ccc3sc(C)nc3c2)c1	1%	i	/	/	/	/
Cc1sc2ccccc2[n+]1Cc1ccccc1	2%	-3%	/	/	/	/
N#C/C(=C/c1ccc(Sc2nc3ccccc3[nH]2)o1)c1cccc(F)c1	/	/	-7%	?	-43%	/
O=C(N/N=C/c1c(O)n(-c2ccccc2Cl)c(=O)c2ccccc12)C1COc2ccccc2O1 (configuration not stated)	-1%	-16%	11µM*	-3%	-27%	+
